This is an account of results in article PMC4336329 (PLoS ONE, 2015).

In all, about 310,000 compounds went through this assay and about 14,000 (4.5%) showed an effect of 50% or more. Effects have a minus sign here. The sample holds strong results, similar compounds and a random draw of the others, so the mix is not that of the screen.
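Further: peak tail current of the secondary pulse compared with the same well before compound.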

human ether-à-go-go-related gene (hERG) potassium channel, sequence (Q12809 whole entry, looked up): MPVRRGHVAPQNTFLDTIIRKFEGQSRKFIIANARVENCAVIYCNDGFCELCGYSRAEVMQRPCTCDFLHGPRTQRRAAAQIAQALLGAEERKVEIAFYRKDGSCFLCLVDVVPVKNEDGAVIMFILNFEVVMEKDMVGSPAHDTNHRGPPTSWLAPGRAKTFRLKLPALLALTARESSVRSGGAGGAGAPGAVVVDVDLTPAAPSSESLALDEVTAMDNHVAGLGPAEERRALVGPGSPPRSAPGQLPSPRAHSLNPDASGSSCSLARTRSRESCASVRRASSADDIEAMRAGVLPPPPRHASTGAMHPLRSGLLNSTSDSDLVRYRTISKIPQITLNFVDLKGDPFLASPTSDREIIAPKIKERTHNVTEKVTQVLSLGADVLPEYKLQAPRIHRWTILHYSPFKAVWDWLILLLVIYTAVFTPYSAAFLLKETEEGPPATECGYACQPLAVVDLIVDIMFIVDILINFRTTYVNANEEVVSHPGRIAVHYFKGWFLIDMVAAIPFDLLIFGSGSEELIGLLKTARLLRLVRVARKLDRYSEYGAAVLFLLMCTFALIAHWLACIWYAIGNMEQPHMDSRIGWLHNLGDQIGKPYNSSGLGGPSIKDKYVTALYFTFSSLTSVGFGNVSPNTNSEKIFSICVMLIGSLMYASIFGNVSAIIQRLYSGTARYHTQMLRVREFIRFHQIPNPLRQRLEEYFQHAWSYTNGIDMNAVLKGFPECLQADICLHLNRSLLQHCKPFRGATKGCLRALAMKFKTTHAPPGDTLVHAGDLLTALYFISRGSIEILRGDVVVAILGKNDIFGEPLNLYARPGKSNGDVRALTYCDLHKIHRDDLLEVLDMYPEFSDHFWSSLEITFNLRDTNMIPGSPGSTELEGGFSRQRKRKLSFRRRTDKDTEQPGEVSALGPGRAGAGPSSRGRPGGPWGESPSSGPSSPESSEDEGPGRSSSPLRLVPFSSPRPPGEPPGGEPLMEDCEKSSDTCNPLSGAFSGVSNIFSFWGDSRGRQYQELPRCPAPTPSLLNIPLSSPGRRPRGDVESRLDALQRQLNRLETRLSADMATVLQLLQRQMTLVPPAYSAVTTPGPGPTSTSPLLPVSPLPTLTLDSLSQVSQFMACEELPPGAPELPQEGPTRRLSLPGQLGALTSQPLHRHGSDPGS

The experiment concerns the target human ether-à-go-go-related gene (hERG) potassium channel (human, UniProt Q12809). In words: primary screen, population patch clamp on CHO cells stably expressing hERG; higher = less effect of the substance.
Take `CN1CCN(CC#CCOc2ccc(Cl)cc2)CC1.O=C(O)C(=O)O`: the “hERG current change (%, negative = inhibition) at 10uM” value was found to be -0.0359%. With `COc1ccc(OC)c(NC(=O)Nc2cc(C(=O)O)ccc2C)c1`, the “hERG current change (%, negative = inhibition) at 10uM” value is reported as 13.1%. Next, `COc1cc(Cl)c(C)cc1NC(=O)CN1CCN(C(=O)C2CC2)CC1`: -59.6%; `O=C(CSc1ccccc1)OCC(=O)N1CCN(C(=O)c2ccco2)CC1`: -27%; `Cc1ccc(C)c(Cn2nnc3c(=O)[nH]c(C4CCCN(C(=O)c5cccs5)C4)nc32)c1` (stereo not shown): 0.859%. For `Cc1cc(C)cc(NC(=S)N2CCN(CCO)CC2)c1` the value was 14.3%. Turning to `Cc1ccc(Sc2ccc(S(=O)(=O)Nc3ccc(CC(=O)O)cc3)cc2)cc1C`, the “hERG current change (%, negative = inhibition) at 10uM” value amounted to 3.13%. Next, `O=C(CCC(=O)OCC(=O)c1ccc(-c2ccccc2)cc1)Nc1cccc(Cl)c1`: 1.65%.

As to `O=C(/C=C/c1ccccc1Cl)Nc1ccncc1`, the “hERG current change (%, negative = inhibition) at 10uM” value is -3.65%.

As for `O=C(CN1CC[n+]2c(-c3cccs3)csc21)c1ccc(-c2ccccc2)cc1.[Br-]`, the “hERG current change (%, negative = inhibition) at 10uM” value is given as -54.3%. On to `NNC(=O)CN1C(=O)CN=C(c2ccccc2)c2cc(Br)ccc21`, for which the “hERG current change (%, negative = inhibition) at 10uM” value was -5.51%. As for `COC(=O)CN=C1OC(=O)N2C(=O)C3=C4[C@@H](C[C@H]5C(=O)N(c6ccccc6)C(=O)[C@H]5[C@H]4[C@@]12Cc1ccccc1)[C@H]1C(=O)N(c2ccccc2)C(=O)[C@H]1[C@H]3C`, the “hERG current change (%, negative = inhibition) at 10uM” value stood at 4.25%.

As to `Cc1ccccc1NC(=S)NC(C)C(c1ccccc1)N1CCN(C)CC1` (stereo not shown), the “hERG current change (%, negative = inhibition) at 10uM” value is on record as -12.5%. Next, `CCOC(=O)C1CCCN(C/C=C/c2ccccc2)C1` (stereo not shown): -24.5%; `Cc1cccc(-c2nc(CN3CCCC(C(=O)NC4CCCC4)C3)c(C)o2)c1` (stereo not shown): -76.3%; `COc1ccc(N(C)S(=O)(=O)c2cccc(C(=O)NC3CCCC3)c2)cc1`: -9.64%. Next, `Cc1ccc(S(=O)(=O)N2CCN(c3ccc(C(F)(F)F)cc3[N+](=O)[O-])CC2)cc1`: -30.8%; `O=C(c1ccc(Br)s1)N1CCN(C/C=C/c2ccccc2)CC1`: -40.6%; `COc1ccc(NC(=O)CCNS(=O)(=O)c2ccc(NC(C)=O)cc2)cc1Cl`: 22.8%. Take `CN1CCN(c2ccc(S(=O)(=O)N3CCOCC3)cc2NC(=O)CCc2ccccc2)CC1`: the “hERG current change (%, negative = inhibition) at 10uM” value is given as -8.75%. For the compound `Cc1ccc(NC(=O)/C(=C\c2ccccc2)NC(=O)/C=C/c2ccccc2)cc1`, the “hERG current change (%, negative = inhibition) at 10uM” value came out at -12.9%. As for `COc1cc(C)c(CNc2cccc(C)c2)cc1C`, the “hERG current change (%, negative = inhibition) at 10uM” value is 2.74%. As to `Clc1ccc2nc(N3CCNCC3)nc(-c3ccccc3)c2c1`, the “hERG current change (%, negative = inhibition) at 10uM” value is given as -59.1%. With `CCCC(=O)Nc1cccc(NC(=O)c2ccc([N+](=O)[O-])cc2Cl)c1`, the “hERG current change (%, negative = inhibition) at 10uM” value is recorded as -14.5%.

For the compound `CCOCCCn1c(=NC(=O)c2ccco2)c(C(=O)OCC)cc2c(=O)n3cccc(C)c3nc21`, the “hERG current change (%, negative = inhibition) at 10uM” value is listed as -74%.

`CN1CCC(Oc2ccccc2Sc2ccccc2)CC1.O=C(O)C(=O)O`: the “hERG current change (%, negative = inhibition) at 10uM” value was -64.5%.

On to `O=C(COC(=O)/C=C/c1ccc(Cl)cc1Cl)Nc1cc(C(F)(F)F)ccc1N1CCOCC1`, for which the “hERG current change (%, negative = inhibition) at 10uM” value came to 8.56%.

As for `CCCC(=O)N(CCc1ccc(OC)cc1)Cc1nc2ccccc2c(=O)[nH]1`, the “hERG current change (%, negative = inhibition) at 10uM” value stood at -8.61%. Next, `COc1ccc(N2CCN(C(=O)c3ccc(CS(=O)Cc4ccc(C)cc4)o3)CC2)cc1` (stereo not shown): -18.3%; `CC1=NN(C(=O)c2nn(C)cc2Br)C(O)(C(F)(F)F)C1` (stereo not shown): 10.3%; `CCOCCOC(=O)c1[nH]c2c(c1C)C(=O)CC(c1ccccc1)C2` (stereo not shown): 7.35%.

Turning to `CCOC(=O)Cn1c2c(c(=N)c3c1CCC3)CCC2.Cl`, the “hERG current change (%, negative = inhibition) at 10uM” value is given as 8.34%.

In the case of `COc1cnc(-c2ccccn2)nc1NC(C)C`, the “hERG current change (%, negative = inhibition) at 10uM” value was 7.65%. For `CCOc1cc(C(=S)N2CCCCC2)ccc1OS(=O)(=O)c1ccc(Cl)cc1`, the “hERG current change (%, negative = inhibition) at 10uM” value amounted to -1.37%.

Regarding `CCc1ccc(NC(=O)c2ccc(C3SCC(=O)N3CCc3ccccc3)cc2)cc1` (stereo not shown), the “hERG current change (%, negative = inhibition) at 10uM” value was 6.22%.

As for `CN1CC(=O)N(CC(=O)Nc2ccc(SC(F)F)cc2)C1=O`, the “hERG current change (%, negative = inhibition) at 10uM” value is reported as -23.5%. In the case of `COc1ccc(OC)c(/C=C/C(=O)OCC(=O)Nc2ccc3c(c2)OCCO3)c1`, the “hERG current change (%, negative = inhibition) at 10uM” value is 15.9%. For `CCOc1ccccc1NC(=O)NCc1ccccc1` the value was 0.101%; for `O=C(Nc1ccc(O)c(C(=O)O)c1)c1ccc2c(c1)C(=O)N(CC1CCCO1)C2=O` (stereo not shown), 6.21%; for `O=C(COc1ccccc1)N1CCc2ccccc2C1`, 10%. Regarding `CCOC(=O)N1CCC(NC(=O)c2ccc(Cl)cc2)CC1`, the “hERG current change (%, negative = inhibition) at 10uM” value is -14.5%. For the compound `CCOC(=O)N1CCC(NC(=O)c2cc(COc3ccc(F)cc3Cl)on2)CC1`, the “hERG current change (%, negative = inhibition) at 10uM” value was -0.672%. For `O=C(CSc1nnc(CNC(=O)c2ccccc2F)o1)NCc1ccccc1` the value was -7.93%.
